Only a selection was taken, and hits are over-represented in it overall.
Pf Dd2 inh = blocks in vitro growth of P. falciparum Dd2; 120,000 tested, 4.3% active; AID 1347417; Potency, µM (top dose mostly 28.9 µM), inactives show at the top dose activity, negative = inhibition, hits mostly inhibitors; P. falciparum Dd2 growth, SYBR Green, 72 h; active = well fitted inhibition curve with a large enough effect;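 also: plate controls were DMSO vehicle for no effect and reference drug for full effect; nearly all actives have a fitted effect of over 65% in size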
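Readout: SYBR Green fluorescence, 485 nm excitation, 535 nm emission, after ~16 h lysis at 37C. Before that, Dd2-infected red cells (2.5% hematocrit) grew 72 h with compound, 29 uM top final concentration.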
An asterisk follows results filed as active; i = inactive; [ ] = remark or other dose. Potency is read from the fitted curve at half-maximal effect.

SMILES	Pf Dd2 inh
CCn1cc(CN2CCCC23CCN(c2cc(C)nc4ccccc24)CC3)c(C)n1	2µM*
CCC(C)NC(=O)c1ccc2c(c1)sc1nc(-c3ccc(OC)cc3)cn12 (stereo unspecified)	-15.2%
CN(C)[C@@H](Cc1ccccc1)C(=O)N1CCC(N2CCC(O)CC2)CC1	-4.0%
O=C(c1ccc(F)cc1)N1CCOC[C@H](Oc2cnccn2)C1	-5.8%[44.1 µM]
Cn1cc(CN2CCN(Cc3cccc(F)c3)CC2)ccc1=O	i
Cn1nccc1C(O)c1cc2n(n1)CCN(CC(=O)NCc1ccco1)C2 (stereo unspecified)	-11.0%
COc1ccc(-c2cn3c(n2)sc2cc(C(=O)Nc4cccc(SC)c4)ccc23)cc1	i
O=C(C[C@H]1NC(=O)c2ccccc2NC1=O)Nc1ccc(C(F)(F)F)cc1	-16.7%
CC(C)Cc1cnc(-c2ccccc2)[nH]1	15.8µM*
Cc1noc([C@@H]2CC(F)(F)CN2C(=O)c2cc(C)[nH]n2)n1	27.0%
Cc1ccc(-c2c(CN3CCN(c4cc(C)ccc4C)CC3)csc2C)cc1	10µM*
COCc1nncn1C1CCN(C(=O)c2cccc(C(F)(F)F)c2)CC1	-20.4%
O=C(Cn1nc2c(cc1=O)CCCC2)NCCc1nc2ccccc2[nH]1	4.2%
CCCCN(Cc1cccnc1)C(=O)c1cnc(-c2ccc(C)cc2)[nH]c1=O	-21.1%
Fc1cccc(CN2CCC(Cc3nc(-c4ccccc4)n[nH]3)C2)c1 (stereo unspecified)	3.55µM*
CCOc1ccc(CN(CCc2ccc3c(c2)OCO3)Cc2cc(OC)ccc2O)cc1	0.708µM*
COc1ccccc1OC1(C(=O)O)CCN(C(=O)c2ccoc2C)CC1	-9.1%
Cc1ncc(CO)c(CN2CCCC3(Cc4ccccc4CNC3=O)C2)c1O (stereo unspecified)	-3.1%
O=C(Cc1cccc(F)c1)N1CCC(n2cc(-c3nc(C4CC4)no3)nn2)CC1	-10.1%
COc1ccc(CCC(=O)N2CC[C@@H]3COCCN(Cc4ccncc4)[C@@H]3C2)cc1	-7.2%
CC(C)(C)CC(=O)N1CCN2C(=O)c3cc(-c4ccc(Cl)cc4)ccc3NC(=O)[C@H]2C1	-22.2%
Clc1ccccc1C1(c2ccnc(NC3CCC3)n2)CCNCC1	7.08µM*
Cc1cnc(CC2CCN(C(=O)c3nn(C)c4ccccc34)C2)n1CC1CC1 (stereo unspecified)	i
COc1ccc(NC2=C(c3ccc(C(F)(F)F)cc3)C(=O)c3ccccc32)cc1	0.447µM*
CC(=O)Nc1ccc(CN2CCC3(CC2)C(=O)Nc2ccccc23)cc1	-13.6%
SMILES	Pf Dd2 inh
COCCNC(=O)C(C)[C@@H]1CCc2c(C)cc(OCCOC)c(C)c2[C@@H]1O (stereo partly specified)	-14.7%[44.1 µM]
CC(=O)c1ccc(NC(=O)c2cc(S(=O)(=O)N3CCCCCC3)cn2C)cc1	7.6%
CCOCCCNC(=O)N1CCOc2ccc(CN3CCc4ccccc4C3)cc2C1	-5.0%
O=C(NCc1ccccc1)N1CCC(Cc2nc(-c3ccccc3)n[nH]2)C1 (stereo unspecified)	-11.4%
CCCc1cc(C(=O)N2CCC(n3nccc3NC(=O)c3ccccc3C)CC2)n(C)n1	-9.8%
Cc1cc(N2CCC3(CCCN(C)C3=O)C2)c2ccccc2n1 (stereo unspecified)	26.6%
COc1cccc(CN2CCCn3nc(C)c(-c4cnccc4C)c32)c1	-9.0%[44.1 µM]
Cc1cc(C)c(CNC(=O)c2nc(-c3ccc(CO)cc3)cc3c2ccn3C)c(=O)[nH]1	-14.0%[44.1 µM]
COc1cccc(NC(=O)Nc2cc(-c3cn4cccnc4n3)ccc2OC)c1	i
COCCN1CC(C(=O)N(C)Cc2cc(Cl)ccc2OC)CCC1=O (stereo unspecified)	-21.4%
Cc1ccc2c(c1)-c1c(c(C(=O)N3CCN(c4cc(Cl)ccc4C)CC3)nn1C)CS2	10µM*
COCCNc1ccc2nnc(-c3ccc(OC)cn3)n2n1	4.6%[44.1 µM]
CCOc1ccc(CN(CCc2ccc3c(c2)OCO3)Cc2ccc(CC)cc2)cc1	-14.3%
COc1cccc(C(=O)NC2CCN(c3cc(C(F)(F)F)nc(C)n3)CC2)c1OC	11.2µM*
Cc1ccc(-n2nc(C(=O)N3CCN(c4ccccc4F)CC3)c(=O)n(C)c2=O)cc1	3.5%
O=C(c1ccc(C(F)(F)F)cc1)N1CCC2(CC1)C(=O)Nc1ccccc12	-3.1%
CC(C)CCN1CC[C@H](c2nc3ccccc3[nH]2)C1	i
COc1cc2c(cc1Oc1ccccc1)NC(=O)C21CCN(Cc2ccccc2)CC1	i
CC(=O)NC1(C)CCCN(Cc2cc(-c3cccc(N4CCOCC4)c3)cs2)C1 (stereo unspecified)	-16.0%[44.1 µM]
COCCCn1c(C)cnc1CC1CCNCC1	4.3%
Fc1ccc(NCc2ccccc2-c2nnc(-c3ccccc3Cl)o2)cc1	12.6µM*
COc1cccc(CN2CCC3(CC2)CC(c2ccccc2)C(=O)N3C)c1 (stereo unspecified)	-20.1%
COc1cc2c(cc1OCc1ccccc1)NC(=O)C21CCN(Cc2ccncc2)CC1	12.6µM*
CCOc1cc(CN(C)C(=O)CC2C(=O)NCCN2Cc2ccccc2)ccc1OC (stereo unspecified)	-14.6%
CC(C)Nc1ccc2nnc(-c3ccc(F)cn3)n2n1	-14.2%[44.1 µM]
SMILES	Pf Dd2 inh
CCOC(=O)C1(Cc2ccccc2Cl)CCN(C(=O)c2ccsc2)CC1	-6.2%
Nc1c(C(=O)Nc2cccc(C(F)(F)F)c2)c2ccccn2c1C(=O)c1ccccc1	i
Cc1ccc(NC(=O)C2(CCO)CCN(c3ncccn3)C2)cc1 (stereo unspecified)	i
COc1ccc(C(=O)N2CCCC(Cc3nc(C4CCOCC4)no3)C2)cc1OC (stereo unspecified)	-6.8%
Cc1ccc(-c2cn3c(n2)sc2cc(C(=O)NCCC4=CCCCC4)ccc23)cc1	1.5%
COc1cc2c(cc1Oc1ccccc1)NC(=O)C21CCN(CCC(C)C)CC1	6.31µM*
Cc1ccc(C)c(N2CCN(Cc3csc(C)c3C)CC2)c1	i
CCc1nc2nccc(-c3cccc(OC)c3)n2n1	-17.4%
O=C1Nc2ccccc2CC12CCCN2Cc1cccnc1 (stereo unspecified)	-8.7%[44.1 µM]
O=C1NC(=NC2CCCCC2)C2(CCN([S+](=O)([O-])c3ccsc3)C2)N1c1cccnc1 (stereo unspecified)	5.2%
COc1ccc(CN(C)CC2CCN(CCc3ccc(F)cc3)CC2)cc1Cn1cccn1	10µM*
CC(C)Cn1nc2n(c1=O)CCN(S(=O)(=O)c1ccc(C(C)(C)C)cc1)CC2	11.2µM*
CC(C)=CCN1Cc2ccccc2NC(=O)C12CCNC2 (stereo unspecified)	-13.7%[44.1 µM]
COc1cc2c(cc1OCc1ccccc1)NC(=O)C21CCN(c2ncccn2)CC1	4.47µM*
COC(=O)c1cc2sccc2n1Cc1ccc(F)cc1	i

Compound activity: PubChem BioAssay, National Center for Advancing Translational Sciences (NCATS)
